Holding throughout (test): PBM; 200 nM protein, PBS
Holding throughout (conditions): dsDNA, one strand shown

In experiment [1] the target is T1, VENTX (Homo sapiens, UniProt O95231 78-163, R121Q).
T1 sequence: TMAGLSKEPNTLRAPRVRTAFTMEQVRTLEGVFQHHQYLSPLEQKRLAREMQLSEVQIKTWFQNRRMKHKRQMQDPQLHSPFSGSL

In experiment [2] the target is T2, VENTX (Homo sapiens, UniProt O95231 78-163).
T2 sequence: T1 sequence with Q44R

Experiment [3] deals with T3, VENTX (Homo sapiens, UniProt O95231 78-163, Y115F).
T3 sequence: T1 sequence with Y38F, Q44R

The target of experiment [4] is T4, NKX2-6 (Homo sapiens, UniProt A6NCS4 118-204).
T4 sequence: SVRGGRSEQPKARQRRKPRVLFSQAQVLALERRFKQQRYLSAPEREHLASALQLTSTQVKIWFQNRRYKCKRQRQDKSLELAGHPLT

Experiment [5] concerns the target T5, NKX2-6 (Homo sapiens, UniProt A6NCS4 118-204, F151L).
T5 sequence: T4 sequence with F34L

For experiment [6], the target named is MSX2 (Homo sapiens, UniProt P35548 130-214, R199I).
The target in experiment [7] is MSX2 (Homo sapiens, UniProt P35548 130-214).
Experiment [8] has as its target MSX2 (Homo sapiens, UniProt P35548 130-214, F161Y).
The target of experiment [9] is T6, NKX2-6 (Homo sapiens, UniProt A6NCS4 118-204, R150C).
T6 sequence: T4 sequence with R33C

The target in experiment [10] is HOXD13 (Homo sapiens, UniProt P35453 263-343, T313R).
Experiment [11] deals with HOXD13 (Homo sapiens, UniProt P35453 263-343).
Experiment [12] addresses HOXD13 (Homo sapiens, UniProt P35453 263-343, T313A).
The target of experiment [13] is HOXA2 (Homo sapiens, UniProt O43364 129-215, R185T).
For experiment [14], the target named is HOXA4 (Homo sapiens, UniProt Q00056 201-287, R217L).
For experiment [15], the target named is HOXA2 (Homo sapiens, UniProt O43364 129-215, R185K).
Experiment [16] concerns the target HOXA2 (Homo sapiens, UniProt O43364 129-215, Y150S).
Experiment [17] addresses HOXA2 (Homo sapiens, UniProt O43364 129-215).
Experiment [18] has as its target ALX1 (Homo sapiens, UniProt Q15699 118-204, L144V).
In experiment [19] the target is ALX1 (Homo sapiens, UniProt Q15699 118-204, L144R).
The target of experiment [20] is PROP1 (Homo sapiens, UniProt O75360 56-141).
Experiment [21] deals with PROP1 (Homo sapiens, UniProt O75360 56-141, R99H).
In experiment [22] the target is PROP1 (Homo sapiens, UniProt O75360 56-141, F88S).
Experiment [23] deals with ALX1 (Homo sapiens, UniProt Q15699 118-204).

The results in this text go back to PMC11006913.

Numbering of substitutions follows the chain as printed.

Chain of MSX2 (Homo sapiens, UniProt P35548 130-214, R199I) (P35548 130-214 R199I): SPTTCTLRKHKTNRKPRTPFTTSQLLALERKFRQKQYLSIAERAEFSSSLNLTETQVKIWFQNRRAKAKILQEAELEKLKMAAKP
Chain of MSX2 (Homo sapiens, UniProt P35548 130-214, F161Y) (P35548 130-214 F161Y): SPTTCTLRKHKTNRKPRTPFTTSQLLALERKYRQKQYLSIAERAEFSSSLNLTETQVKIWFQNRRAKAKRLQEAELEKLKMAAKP
Chain of MSX2 (Homo sapiens, UniProt P35548 130-214) (P35548 130-214): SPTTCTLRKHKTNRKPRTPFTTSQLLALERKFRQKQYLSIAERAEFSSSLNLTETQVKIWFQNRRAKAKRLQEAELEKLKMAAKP
Chain of HOXA2 (Homo sapiens, UniProt O43364 129-215, R185K) (O43364 129-215 R185K): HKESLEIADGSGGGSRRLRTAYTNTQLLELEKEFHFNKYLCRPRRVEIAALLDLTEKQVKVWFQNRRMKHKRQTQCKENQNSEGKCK
Chain of HOXA2 (Homo sapiens, UniProt O43364 129-215, R185T) (O43364 129-215 R185T): as the sequence (O43364 129-215 R185K) above, with K57T counted along it
Chain of PROP1 (Homo sapiens, UniProt O75360 56-141, F88S) (O75360 56-141 F88S): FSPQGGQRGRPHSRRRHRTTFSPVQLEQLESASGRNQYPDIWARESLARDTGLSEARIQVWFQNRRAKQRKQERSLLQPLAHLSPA
Chain of PROP1 (Homo sapiens, UniProt O75360 56-141) (O75360 56-141): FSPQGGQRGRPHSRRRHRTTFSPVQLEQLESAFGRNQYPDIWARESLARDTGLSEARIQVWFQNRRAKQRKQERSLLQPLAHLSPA
Chain of HOXA2 (Homo sapiens, UniProt O43364 129-215) (O43364 129-215): as the sequence (O43364 129-215 R185K) above, with K57R counted along it
Chain of HOXD13 (Homo sapiens, UniProt P35453 263-343, T313R) (P35453 263-343 T313R): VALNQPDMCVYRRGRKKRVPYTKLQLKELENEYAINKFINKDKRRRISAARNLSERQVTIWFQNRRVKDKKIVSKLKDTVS
Chain of HOXA2 (Homo sapiens, UniProt O43364 129-215, Y150S) (O43364 129-215 Y150S): as the sequence (O43364 129-215 R185K) above, with Y22S, K57R counted along it
Chain of ALX1 (Homo sapiens, UniProt Q15699 118-204, L144V) (Q15699 118-204 L144V): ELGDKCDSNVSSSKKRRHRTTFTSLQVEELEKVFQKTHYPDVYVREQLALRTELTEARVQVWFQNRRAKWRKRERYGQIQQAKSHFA
Chain of HOXD13 (Homo sapiens, UniProt P35453 263-343) (P35453 263-343): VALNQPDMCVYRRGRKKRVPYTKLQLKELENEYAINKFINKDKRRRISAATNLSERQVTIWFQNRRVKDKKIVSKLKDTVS
Chain of ALX1 (Homo sapiens, UniProt Q15699 118-204, L144R) (Q15699 118-204 L144R): as the sequence (Q15699 118-204 L144V) above, with V27R counted along it
Chain of PROP1 (Homo sapiens, UniProt O75360 56-141, R99H) (O75360 56-141 R99H): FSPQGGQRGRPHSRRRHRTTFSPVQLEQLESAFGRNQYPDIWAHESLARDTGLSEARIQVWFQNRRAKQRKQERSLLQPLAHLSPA
Chain of HOXD13 (Homo sapiens, UniProt P35453 263-343, T313A) (P35453 263-343 T313A): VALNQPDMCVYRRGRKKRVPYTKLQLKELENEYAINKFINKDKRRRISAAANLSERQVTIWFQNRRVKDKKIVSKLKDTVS
Chain of HOXA4 (Q00056 201-287 R217L): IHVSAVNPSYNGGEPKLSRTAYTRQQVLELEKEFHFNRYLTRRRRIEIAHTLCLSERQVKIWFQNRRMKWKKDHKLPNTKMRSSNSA
Chain of ALX1 (Homo sapiens, UniProt Q15699 118-204) (Q15699 118-204): as the sequence (Q15699 118-204 L144V) above, with V27L counted along it

Take ACGCCGCC: the binding signal in experiment [1] was 8.33 upbm affinity estimate (log intensity, higher = more binding, comparable within an allelic series); in [2], 8.43 upbm affinity estimate (log intensity, higher = more binding, comparable within an allelic series); in experiment [3] it was 8.35 upbm affinity estimate (log intensity, higher = more binding, comparable within an allelic series); in experiment [4], 9.13 upbm affinity estimate (log intensity, higher = more binding, comparable within an allelic series); in experiment [5] it was 9.22 upbm affinity estimate (log intensity, higher = more binding, comparable within an allelic series).

For the sequence CCTGGCTC, the binding signal was 8.01 upbm affinity estimate (log intensity, higher = more binding, comparable within an allelic series) in experiment [1]; 8.1 upbm affinity estimate (log intensity, higher = more binding, comparable within an allelic series) in experiment [2]; 8.06 upbm affinity estimate (log intensity, higher = more binding, comparable within an allelic series) in [3]; 9.46 upbm affinity estimate (log intensity, higher = more binding, comparable within an allelic series) in experiment [6]; 9.51 upbm affinity estimate (log intensity, higher = more binding, comparable within an allelic series) in experiment [7]; 9.47 upbm affinity estimate (log intensity, higher = more binding, comparable within an allelic series) in experiment [8].

Take CGGGTCGC: the binding signal in [1] was 8.13 upbm affinity estimate (log intensity, higher = more binding, comparable within an allelic series); in [2] it was 8.41 upbm affinity estimate (log intensity, higher = more binding, comparable within an allelic series); in experiment [3], 8.28 upbm affinity estimate (log intensity, higher = more binding, comparable within an allelic series); in experiment [9] it was 9.33 upbm affinity estimate (log intensity, higher = more binding, comparable within an allelic series); in experiment [6], 9.47 upbm affinity estimate (log intensity, higher = more binding, comparable within an allelic series); in [7] it was 9.59 upbm affinity estimate (log intensity, higher = more binding, comparable within an allelic series). In addition, the binding signal in experiment [8] was 9.55 upbm affinity estimate (log intensity, higher = more binding, comparable within an allelic series).

As for AAACTAAT, the binding signal is 11 upbm affinity estimate (log intensity, higher = more binding, comparable within an allelic series) in experiment [1]; 11.7 upbm affinity estimate (log intensity, higher = more binding, comparable within an allelic series) in experiment [2]; 11 upbm affinity estimate (log intensity, higher = more binding, comparable within an allelic series) in experiment [3].

With CCGCGGTC, the binding signal in experiment [1] is 7.69 upbm affinity estimate (log intensity, higher = more binding, comparable within an allelic series); in experiment [2], 7.87 upbm affinity estimate (log intensity, higher = more binding, comparable within an allelic series); in experiment [3] it was 7.89 upbm affinity estimate (log intensity, higher = more binding, comparable within an allelic series); in experiment [6] it was 9.33 upbm affinity estimate (log intensity, higher = more binding, comparable within an allelic series); in experiment [7], 9.33 upbm affinity estimate (log intensity, higher = more binding, comparable within an allelic series); in [8], 9.33 upbm affinity estimate (log intensity, higher = more binding, comparable within an allelic series).

Consider ACTATTTA, for which the binding signal in experiment [1] was 10.1 upbm affinity estimate (log intensity, higher = more binding, comparable within an allelic series); in experiment [2], 10.6 upbm affinity estimate (log intensity, higher = more binding, comparable within an allelic series); in experiment [3] it was 10.1 upbm affinity estimate (log intensity, higher = more binding, comparable within an allelic series).

With CGCCCGGA, the binding signal in experiment [1] is 7.98 upbm affinity estimate (log intensity, higher = more binding, comparable within an allelic series); in [2], 7.85 upbm affinity estimate (log intensity, higher = more binding, comparable within an allelic series); in experiment [3], 8.06 upbm affinity estimate (log intensity, higher = more binding, comparable within an allelic series); in [10] it was 9.55 upbm affinity estimate (log intensity, higher = more binding, comparable within an allelic series); in experiment [11] it was 9.51 upbm affinity estimate (log intensity, higher = more binding, comparable within an allelic series); in [12], 9.62 upbm affinity estimate (log intensity, higher = more binding, comparable within an allelic series).

Take CATTAGCG: the binding signal in experiment [1] is 11.8 upbm affinity estimate (log intensity, higher = more binding, comparable within an allelic series); in experiment [2] it was 12.7 upbm affinity estimate (log intensity, higher = more binding, comparable within an allelic series); in experiment [3] it was 11.6 upbm affinity estimate (log intensity, higher = more binding, comparable within an allelic series); in experiment [13] it was 12.3 upbm affinity estimate (log intensity, higher = more binding, comparable within an allelic series); in experiment [14] it was 11.4 upbm affinity estimate (log intensity, higher = more binding, comparable within an allelic series); in experiment [15], 13.1 upbm affinity estimate (log intensity, higher = more binding, comparable within an allelic series). The binding signal in [16] was 10.7 upbm affinity estimate (log intensity, higher = more binding, comparable within an allelic series); in experiment [17], 12.1 upbm affinity estimate (log intensity, higher = more binding, comparable within an allelic series).

In the case of CTCCGTCC, the binding signal in [1] was 8.11 upbm affinity estimate (log intensity, higher = more binding, comparable within an allelic series); in experiment [2], 8.05 upbm affinity estimate (log intensity, higher = more binding, comparable within an allelic series); in experiment [3], 8.03 upbm affinity estimate (log intensity, higher = more binding, comparable within an allelic series); in experiment [18], 6.35 upbm affinity estimate (log intensity, higher = more binding, comparable within an allelic series); in [19], 6.21 upbm affinity estimate (log intensity, higher = more binding, comparable within an allelic series); in experiment [20] it was 6.5 upbm affinity estimate (log intensity, higher = more binding, comparable within an allelic series). Besides, the binding signal in experiment [21] is 6.55 upbm affinity estimate (log intensity, higher = more binding, comparable within an allelic series); in experiment [22] it was 6.51 upbm affinity estimate (log intensity, higher = more binding, comparable within an allelic series); in experiment [23], 6.3 upbm affinity estimate (log intensity, higher = more binding, comparable within an allelic series).
